# ChEMBL document CHEMBL1961873, “Compounds: GSK PKIS; Assays: Nanosyn kinase panel” (2012)
# Target: Tyrosine-protein kinase BTK (Homo sapiens) (UniProt Q06187)
# Details: at 0.1 µM
# Sequence of Tyrosine-protein kinase BTK (Homo sapiens) (Q06187 whole entry): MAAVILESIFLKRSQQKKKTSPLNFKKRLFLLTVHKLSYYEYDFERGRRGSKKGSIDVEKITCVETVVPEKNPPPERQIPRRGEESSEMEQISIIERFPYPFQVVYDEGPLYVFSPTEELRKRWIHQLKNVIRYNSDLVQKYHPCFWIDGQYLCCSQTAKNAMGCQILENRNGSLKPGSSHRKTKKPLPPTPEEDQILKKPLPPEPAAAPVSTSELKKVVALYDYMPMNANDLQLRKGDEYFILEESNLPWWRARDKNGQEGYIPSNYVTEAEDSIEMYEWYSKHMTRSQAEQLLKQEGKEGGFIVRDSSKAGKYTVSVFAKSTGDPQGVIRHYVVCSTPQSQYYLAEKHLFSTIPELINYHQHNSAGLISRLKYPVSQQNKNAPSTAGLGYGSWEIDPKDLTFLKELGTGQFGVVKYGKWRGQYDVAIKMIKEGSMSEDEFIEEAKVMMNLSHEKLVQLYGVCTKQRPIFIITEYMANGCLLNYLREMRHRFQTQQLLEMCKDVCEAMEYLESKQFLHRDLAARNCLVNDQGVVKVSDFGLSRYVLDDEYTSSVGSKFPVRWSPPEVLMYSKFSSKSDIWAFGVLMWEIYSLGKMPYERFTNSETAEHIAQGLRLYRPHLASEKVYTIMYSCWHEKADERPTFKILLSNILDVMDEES
row,Compound,inhibition [%]
1,CN(C)c1ccc2c(c1)/C(=C/Nc1ccc(S(N)(=O)=O)cc1)C(=O)N2,-1.88
2,CN(c1ccc(NC(=O)Nc2c(Cl)cccc2Cl)cc1)c1ccnc(Nc2cccc(CS(C)(=O)=O)c2)n1,18.8
3,Fc1ccc(-c2c(-c3ccncc3)nc3n2CCS3)cc1,-5.15
4,N#Cc1ccc(Oc2nccc(-c3c(-c4ccc(F)cc4)ncn3C3CCNCC3)n2)cc1,-1.09
5,CN1CCN(CCCNc2nc3ccc(Oc4ccc(NC(=O)Nc5cc(C(F)(F)F)ccc5F)cc4)cc3[nH]2)CC1,-3.09
6,COc1cc(Nc2ncc(-c3ccccc3)o2)cc(OC)c1OC,-0.88
7,COc1cc2ncn(-c3cc(OCc4cccs4)c(C(N)=O)s3)c2cc1OC,-2.66
8,COc1cc2ncn(-c3cc(OCc4ccccc4C(F)(F)F)c(C(C)=O)s3)c2cc1OC,1.17
9,CN(C)CCCNc1nccc(-c2c(-c3ccc(F)cc3)nn3cc(C(F)(F)F)ccc23)n1,-3.09
10,c1ccc(Oc2ccc(Nc3ncc(-c4ccccc4)o3)cc2)cc1,-0.86
11,Fc1ccc(-c2ncn(CCCN3CCOCC3)c2-c2ccncc2)cc1,-0.91
12,COc1ccc2cc(-c3c(-c4ccncc4)nc(-c4ccc([S+](C)[O-])cc4C)n3C)ccc2c1 (stereo not drawn),-0.17
13,CS(=O)(=O)CCNCc1cc(-c2cc3c(Nc4ccc(OCc5cccc(F)c5)c(Cl)c4)ncnc3s2)cs1,-1.08
14,O=C1Nc2ccc(I)cc2C1=Cc1cc(Br)c(O)c(Br)c1,-1.22
15,CCc1cccc(CC)c1/C=C/c1cncc(C(=O)NC)c1,2.48
16,Fc1ccc(-c2ncn(C3CCNCC3)c2-c2ccnc(Oc3ccc(Oc4ccccc4)cc3)n2)cc1,-2.01
17,COc1ccc(C2=C(N3CCc4ccccc43)C(=O)NC2=O)cc1,1.91

row,Compound,inhibition [%]
1,O=C1Nc2ccccc2/C1=C/Nc1ccc(-n2cncn2)cc1,0.25
2,O=C(Nc1n[nH]c2cc(-c3cc(F)ccc3F)ccc12)C1CC1,-1.19
3,CCN(CC)Cc1ccc(Nc2nccc(-c3cnn4ncccc34)n2)cc1,-3.74
4,CCc1ccc(Oc2nccc(-c3c(-c4ccc(F)cc4)ncn3C3CCNCC3)n2)cc1,-0.17
5,O=C(Nc1n[nH]c2nc(-c3ccco3)ccc12)C1CC1,0.36
6,NC(=O)Cc1ccccc1Oc1nccc(-c2c(-c3ccc(F)cc3)ncn2C2CCNCC2)n1,1.29
7,CCc1nccc2c1nc(-c1nonc1N)n2CC,-0.56
8,NC(=O)c1cc(-c2ccncc2)cc(-c2ccccc2)c1N,1.6
9,COc1ccc(-c2ccc3c(NC(=O)C4CC4)n[nH]c3n2)cc1,0.22
10,COC(=O)Nc1nc2ccc(Sc3ccc(NC(=O)Nc4cc(C(F)(F)F)ccc4F)cc3)cc2[nH]1,2.12
11,Fc1ccc(-c2ncn(C3CCNCC3)c2-c2ccnc(Oc3ccc(F)c(F)c3)n2)cc1,-4.19
12,O=C(Nc1n[nH]c2nc(-c3ccc(O)cc3)c(Br)cc12)C1CC1,-0.08
13,Cc1ccc(NC(=O)c2ccoc2)cc1-c1ccc(C(=O)NCC2CC2)cc1,0.36
14,COc1cc(N2CCN(C(C)C)CC2)ccc1Nc1nc(Nc2ccc(F)cc2C(=O)NC[C@@H](O)CO)c2cc[nH]c2n1,-2.66
15,CCS(=O)(=O)c1ccc(OC)c(Nc2ncc(-c3cccc(-c4ccccc4F)c3)o2)c1,-0.93
16,NS(=O)(=O)c1ccc(N/N=C2\C(=O)Nc3ccc(-c4cnco4)cc32)cc1,-4.28
17,C[C@@H](Oc1cc(-n2cnc3ccc(OC4CCN(C)CC4)cc32)sc1C(N)=O)c1ccccc1Cl,-4.65

# Target: Tyrosine-protein kinase BTK (Homo sapiens) (UniProt Q06187)
# Details: at 1 µM
row,Compound,inhibition [%]
1,CN(C)c1ccc2c(c1)/C(=C/Nc1ccc(S(N)(=O)=O)cc1)C(=O)N2,-0.24
2,CN(c1ccc(NC(=O)Nc2c(Cl)cccc2Cl)cc1)c1ccnc(Nc2cccc(CS(C)(=O)=O)c2)n1,26.5
3,Fc1ccc(-c2c(-c3ccncc3)nc3n2CCS3)cc1,-4.99
4,N#Cc1ccc(Oc2nccc(-c3c(-c4ccc(F)cc4)ncn3C3CCNCC3)n2)cc1,0.54
5,CN1CCN(CCCNc2nc3ccc(Oc4ccc(NC(=O)Nc5cc(C(F)(F)F)ccc5F)cc4)cc3[nH]2)CC1,1.43
6,COc1cc(Nc2ncc(-c3ccccc3)o2)cc(OC)c1OC,0.25
7,COc1cc2ncn(-c3cc(OCc4cccs4)c(C(N)=O)s3)c2cc1OC,-0.98
8,COc1cc2ncn(-c3cc(OCc4ccccc4C(F)(F)F)c(C(C)=O)s3)c2cc1OC,1.75
9,CN(C)CCCNc1nccc(-c2c(-c3ccc(F)cc3)nn3cc(C(F)(F)F)ccc23)n1,-2.3
10,c1ccc(Oc2ccc(Nc3ncc(-c4ccccc4)o3)cc2)cc1,0.56
11,Fc1ccc(-c2ncn(CCCN3CCOCC3)c2-c2ccncc2)cc1,2.71
12,COc1ccc2cc(-c3c(-c4ccncc4)nc(-c4ccc([S+](C)[O-])cc4C)n3C)ccc2c1 (stereo not drawn),0.66
13,CS(=O)(=O)CCNCc1cc(-c2cc3c(Nc4ccc(OCc5cccc(F)c5)c(Cl)c4)ncnc3s2)cs1,0.76
14,O=C1Nc2ccc(I)cc2C1=Cc1cc(Br)c(O)c(Br)c1,-0.86
15,CCc1cccc(CC)c1/C=C/c1cncc(C(=O)NC)c1,2.98
16,Fc1ccc(-c2ncn(C3CCNCC3)c2-c2ccnc(Oc3ccc(Oc4ccccc4)cc3)n2)cc1,0.33
17,COc1ccc(C2=C(N3CCc4ccccc43)C(=O)NC2=O)cc1,0.84

row,Compound,inhibition [%]
1,O=C1Nc2ccccc2/C1=C/Nc1ccc(-n2cncn2)cc1,-0.4
2,O=C(Nc1n[nH]c2cc(-c3cc(F)ccc3F)ccc12)C1CC1,-2.01
3,CCN(CC)Cc1ccc(Nc2nccc(-c3cnn4ncccc34)n2)cc1,-0.83
4,CCc1ccc(Oc2nccc(-c3c(-c4ccc(F)cc4)ncn3C3CCNCC3)n2)cc1,0.53
5,O=C(Nc1n[nH]c2nc(-c3ccco3)ccc12)C1CC1,0.7
6,NC(=O)Cc1ccccc1Oc1nccc(-c2c(-c3ccc(F)cc3)ncn2C2CCNCC2)n1,0.76
7,CCc1nccc2c1nc(-c1nonc1N)n2CC,0.41
8,NC(=O)c1cc(-c2ccncc2)cc(-c2ccccc2)c1N,11.8
9,COc1ccc(-c2ccc3c(NC(=O)C4CC4)n[nH]c3n2)cc1,-0.23
10,COC(=O)Nc1nc2ccc(Sc3ccc(NC(=O)Nc4cc(C(F)(F)F)ccc4F)cc3)cc2[nH]1,2.1
11,Fc1ccc(-c2ncn(C3CCNCC3)c2-c2ccnc(Oc3ccc(F)c(F)c3)n2)cc1,-4.23
12,O=C(Nc1n[nH]c2nc(-c3ccc(O)cc3)c(Br)cc12)C1CC1,0.5
13,Cc1ccc(NC(=O)c2ccoc2)cc1-c1ccc(C(=O)NCC2CC2)cc1,0.35
14,COc1cc(N2CCN(C(C)C)CC2)ccc1Nc1nc(Nc2ccc(F)cc2C(=O)NC[C@@H](O)CO)c2cc[nH]c2n1,-4.6
15,CCS(=O)(=O)c1ccc(OC)c(Nc2ncc(-c3cccc(-c4ccccc4F)c3)o2)c1,3.93
16,NS(=O)(=O)c1ccc(N/N=C2\C(=O)Nc3ccc(-c4cnco4)cc32)cc1,-2.57
17,C[C@@H](Oc1cc(-n2cnc3ccc(OC4CCN(C)CC4)cc32)sc1C(N)=O)c1ccccc1Cl,-3.35
